These results are taken from ChEMBL document CHEMBL1961873, “Compounds: GSK PKIS; Assays: Nanosyn kinase panel” (2012).

Several values for one entry are separate records, joined by “and”; a condition that tells them apart may be missing. Equal entries are not always repeated.

What is called inhibition is the relative decrease from the control value, in per cent.
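Further: mean percent inhibition of the kinase bound to its cyclin partner.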

The target of the assay is Cyclin-dependent kinase 6 (Homo sapiens) (UniProt Q00534). Conditions: at 1 µM.
Chain of Cyclin-dependent kinase 6 (Homo sapiens) (Q00534 whole entry): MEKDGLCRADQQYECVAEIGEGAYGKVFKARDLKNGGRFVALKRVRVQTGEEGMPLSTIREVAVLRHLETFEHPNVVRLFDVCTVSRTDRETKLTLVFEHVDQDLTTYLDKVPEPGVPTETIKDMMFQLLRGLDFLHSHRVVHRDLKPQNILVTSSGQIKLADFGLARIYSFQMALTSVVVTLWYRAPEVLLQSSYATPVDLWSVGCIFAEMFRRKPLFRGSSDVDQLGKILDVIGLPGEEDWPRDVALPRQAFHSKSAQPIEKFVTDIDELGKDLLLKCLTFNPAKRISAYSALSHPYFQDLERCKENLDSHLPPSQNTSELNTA
`Cc1cc(O)cc(C)c1/C=C/c1cncc(C(N)=O)c1`: the inhibition was determined as 4.03%.

Turning to `CC1=C(C(=O)Nc2ccc3[nH]ncc3c2)C(c2ccc(F)cc2)N=C(c2ccc(C(F)(F)F)nc2)N1` (stereo unspecified), the inhibition turned out to be 1.9%.

In the case of `COc1c(C(N)=O)cc(-c2ccc(Cl)cc2)cc1-c1ccc(S(N)(=O)=O)cc1`, the inhibition was -0.36%.

As to `Cc1cc(O)cc(C)c1/C=C/c1cncc(C(=O)OC(C)(C)C)c1`, the inhibition was determined as 5.01%.

For the compound `COc1ccc(Nc2ncc(-c3ccccc3)o2)cc1OC`, the inhibition turned out to be 23.4%.

For `Fc1ccc(Nc2nccc(-c3c(-c4ccc(C(F)(F)F)cc4)nn4ncccc34)n2)cc1F`, the inhibition stood at 1.37%.

Turning to `O=C(O[C@H]1CN[C@H](C#Cc2cc3ncnc(Nc4ccc(OCc5cccc(F)c5)c(Cl)c4)c3s2)C1)N1CCOCC1`, the inhibition was -0.42%.

Regarding `COc1ccc2ncn(-c3cc(O[C@H](C)c4ccccc4C(F)(F)F)c(C(N)=O)s3)c2c1`, the inhibition is -1.08%.

With `CNC(=O)c1ncccc1Nc1nc(Nc2cc3c(cc2OC)CCCN3C(=O)CN(C)C)nc2[nH]ccc12`, the inhibition came out at 7.17%.

For `COc1ccccc1-c1cc(/C=C2\C(=O)Nc3ncc(Br)cc32)cc(Br)c1O`, the inhibition worked out at 6.64%.

As to `c1cnn2ncc(-c3ccnc(NCCCN4CCOCC4)n3)c2c1`, the inhibition came out at 2.95%.

With `CCCNc1cccc(-n2ncc3c(N/N=C/c4ccncc4)ncnc32)c1`, the inhibition worked out at 10.1%.

`OCCCNc1nccc(-c2c(-c3ccc(F)cc3)nn3cc(C(F)(F)F)ccc23)n1`: the inhibition is 5.92%.

As for `CS(=O)(=O)Nc1ccc(-c2ccc3c(NC(=O)C4CC4)n[nH]c3c2)cc1`, the inhibition is 36.3%.

As to `CN1CCC(C(=O)Nc2n[nH]c3nc(-c4ccc(O)cc4)c(Br)cc23)CC1`, the inhibition was 76.5% and 74%.

With `CS(=O)(=O)Nc1ccc(-c2cc(-c3ccccc3)cc(C(N)=O)c2N)cc1`, the inhibition is -0.55%.

Take `COc1cccc(Nc2nccc(-c3cnn4ncccc34)n2)c1`: the inhibition came to 80.5%.

For `CS(=O)(=O)CCNCc1ccc(-c2ccc3ncnc(Nc4ccc(OCc5ccccc5)cc4)c3c2)o1`, the inhibition stood at 1.12%.

In the case of `CC(C)c1ccc(-c2cc(-c3c[nH]nc3-c3ccccn3)ccn2)cc1`, the inhibition amounted to 1.16%.

Turning to `FC(F)(F)CNc1nccc(-c2cnn3ncccc23)n1`, the inhibition is 3.37%.

Consider `Cc1nnc(-c2cccc(-c3ccc(C(=O)NCC4CC4)cc3)c2)o1`, for which the inhibition stood at 4.2%.

Turning to `COc1ccc(-c2nn3ncccc3c2-c2ccnc(Nc3ccc(F)c(F)c3)n2)cc1`, the inhibition is 3.48%.

Consider `O=C(Nc1n[nH]c2nnc(-c3cccnc3)cc12)C1CC1`, for which the inhibition was found to be 64.6%.

Turning to `NS(=O)(=O)c1ccc(N/N=C2\C(=O)Nc3cccc(CCc4ccncc4)c32)cc1`, the inhibition was found to be 56.2%.

For the compound `CNC(=O)c1cncc(/C=C/c2ccccc2C)c1`, the inhibition worked out at 4.46%.

In the case of `NS(=O)(=O)c1ccc(N/N=C2\C(=O)Nc3ccc(C(=O)NCc4ccncc4)cc32)cc1`, the inhibition stood at 58.6%.

With `CCS(=O)(=O)c1ccc(OC)c(Nc2ncc(-c3cccc(F)c3)o2)c1`, the inhibition amounted to 1.82%.

For `COc1cccc(-n2ncc3c(N/N=C/c4ccc(C(=O)NCCN(C)C)cc4)ncnc32)c1`, the inhibition is 81.5%.

Turning to `COC(=O)Nc1nc2ccc(Oc3ccc(NC(=O)Nc4cc(C(F)(F)F)ccc4F)cc3)cc2s1`, the inhibition was 2.05%.

With `Cn1c(-c2nonc2N)nc2cnccc21`, the inhibition was 1.64%.

On to `CCN1CCC(C(=O)Nc2n[nH]c3nnc(-c4cccc(F)c4F)cc23)CC1`, for which the inhibition stood at 28.9%.
